Source: PubChem (several laboratories)
ssDAF-12 act: activates DAF-12 receptor from parasite S. stercoralis | activation, % at 6.8 µM | HEK293 ssDAF-12/GRIP1 lit1-tk-luc reporter, luminescence; % of 3 µM dafachronic acid response | actives 1% (n = 370,000);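 active = activation above the mean over all tested compounds plus 3 SD, cut at about 0.9% in these data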;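 note: 0% = DMSO-only wells and 100% = 3 µM delta7-dafachronic acid wells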
hgDAF-12 ag: hgDAF-12 agonism, primary luciferase screen | HEK293 GAL4-hgDAF12 UAS-luciferase reporter, agonist luminescence; normalized to butyrate control | activation, % at 6.8 µM | actives 1.8% (n = 370,000) | AID 687014;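 active = activation above a cutoff set at the mean of all screened compounds plus 3 SD, cut at about 10% in these data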;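 note: 0% = DMSO wells and 100% = sodium butyrate wells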
Wnt act: activators of Wnt/beta-catenin signaling; Wnt/beta-catenin reporter cell assay, activator, plate reader; activation, % at 9.35 µM; actives 1.2% (n = 300,000); in the data active = activation above about 30%, passing the limit was not always enough; inconclusive = no clear call, values can overlap the other calls;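 note: 0% = neutral control wells and 100% = positive control wells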
esBAF inh: inhibitors of esBAF chromatin remodeling in mouse ES cells | Bmi1-luciferase knock-in reporter, 24 h; 100% = twice the neutral-well signal | AID 602393 | actives 2% (n = 350,000) | reporter increase, % at 12.5 µM; in the data active = activation above about 40%; inconclusive = no clear call, values can overlap the other calls;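 note: 0% = median of the plate's neutral control wells and 100% = double that signal; a rise in the Bmi1 reporter signal indicates esBAF inhibition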
hcDAF-12 act: H. contortus DAF-12 activation, primary screen. HEK293 hcDAF-12 lit1-tk-luc reporter, luminescence; 0% DMSO, 100% Δ7-dafachronic acid. activation, % at 6.8 µM. actives 1.4% (n = 370,000);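 active = activation above the mean of all tested compounds plus 3 SD, cut at about 5.5% in these data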;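 note: 100% = response to 3 µM Δ7-dafachronic acid high control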
DAX1 StAR inh: blocks DAX1 repression of SF-1 activated StAR promoter; HEK293T StAR-luciferase reporter, SF-1/DAX-1 repression relief; inhibition, % at 6.8 µM; actives 1.1% (n = 370,000);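 active = inhibition above the mean over all tested compounds plus 3 SD, cut at about 3.6% in these data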;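 note: 0% = DAX-1 cells with DMSO and 100% = cells lacking DAX-1 with DMSO; higher inhibition means more luminescence from relief of DAX-1 repression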
LXRb hcDAF ctr: activates human LXR-beta, counter-screen for hcDAF-12 agonists; 3,400 tested, under 10 active; AID 743027; shares compounds with hcDAF-12 act; HEK293 Gal4-LXR tk-luc reporter, luminescence, 24 h; normalized: DMSO 0%, positive control 100%; activation, % at 6.8 µM;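 active = mean percent activation of the reporter above a cutoff set as the average over tested compounds plus their standard deviation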
Target sequence (P55055 whole entry, looked up, the tested form may be a part): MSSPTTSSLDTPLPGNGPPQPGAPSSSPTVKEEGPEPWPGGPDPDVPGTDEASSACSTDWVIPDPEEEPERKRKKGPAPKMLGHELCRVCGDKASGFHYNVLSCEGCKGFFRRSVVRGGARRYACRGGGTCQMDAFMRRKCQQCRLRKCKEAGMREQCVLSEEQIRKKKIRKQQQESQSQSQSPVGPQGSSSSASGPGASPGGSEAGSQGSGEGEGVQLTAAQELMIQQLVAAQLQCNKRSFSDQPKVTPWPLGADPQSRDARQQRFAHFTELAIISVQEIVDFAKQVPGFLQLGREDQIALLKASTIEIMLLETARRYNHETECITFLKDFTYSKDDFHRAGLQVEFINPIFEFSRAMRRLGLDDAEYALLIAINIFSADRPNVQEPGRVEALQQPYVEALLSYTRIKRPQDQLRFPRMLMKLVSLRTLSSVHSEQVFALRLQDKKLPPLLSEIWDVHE
hcDAF12 conf: hcDAF-12 agonism, confirmation assay | shares compounds with hcDAF-12 act | HEK293 hcDAF-12 lit1-tk-luc reporter, luminescence; % of Δ7-dafachronic acid response | activation, % at 6.8 µM | actives 61% (n = 3,400) | AID 743032;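 active = mean activation across triplicate tests above the threshold derived from the earlier primary screen, cut at about 5.5% in these data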;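 note: 0% = DMSO only wells and 100% = 3 µM Δ7-dafachronic acid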
hgDAF12 conf: hgDAF-12 agonism, confirmation assay; HEK293 GAL4-hgDAF12 luciferase reporter, agonist mode; percent of butyrate response; actives 80% (n = 3,300); activation, % at 6.8 µM; shares compounds with hgDAF-12 ag; AID 743050;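 active = mean activation over triplicate wells above the hit cutoff derived from the earlier primary screen, cut at about 11% in these data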;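 note: 0% = DMSO low control and 100% = 2 mM sodium butyrate high control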
LXR ag 2: LXR-beta agonism as DAF-12 counter-screen; shares compounds with hgDAF-12 ag; HEK293 Gal4-LXR luciferase reporter, 24 h; activation, % at 6.8 µM; 3,300 tested, under 10 active; AID 743051;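 active = mean activation of the triplicate above a set limit carried over from the primary screen, none filed active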
Starred values were filed as active, the others as inactive; ? = inconclusive; · = no result given. Rows were chosen to be rich in hits. Some 4.2% of all compounds tested hit in one or more screens of this group.

SMILES	ssDAF-12 act	hgDAF-12 ag	Wnt act	esBAF inh	hcDAF-12 act	DAX1 StAR inh	LXRb hcDAF ctr	hcDAF12 conf	hgDAF12 conf	LXR ag 2
Cc1ccc(-c2cc(-c3ccc(C)cc3O)[nH]n2)cc1	2.9*	19*	16	36	15*	3	2	10*	22*	1
O=C(c1cc(-c2ccc(O)cc2)on1)N1CCCCCC1	0	14*	40*	11	6.8*	2	1	3	17*	1
N#C/C(=C\c1ccc(OCc2ccc(C(=O)O)cc2)cc1)C(=O)N1CCOCC1	1.6*	19*	-7	·	14*	4	1	7.8*	21*	1
N/C(=N\OC(=O)c1ccccc1Cl)c1cccnc1	1.9*	15*	·	22	9.7*	3	1	6.4*	14*	1
Cc1ccc(S(=O)(=O)Nc2ccc3c(c2)C(=O)N([C@@H](C)CO)C[C@H](C)[C@@H](CN(C)Cc2ccc(C(F)(F)F)cc2)OCCCC[C@@H](C)O3)cc1	·	·	·	1	·	·	·	·	·	·
O=C(Nc1nc2ccccc2[nH]1)c1ccccc1OC(F)F	1	14*	22	-2	13*	3	2	14*	14*	1
Cc1cccc(Nc2nc(-c3ccc(F)c(C)c3)cs2)n1	1.2*	14*	46*	58*	9.0*	2	1	7.7*	17*	1
N=c1n(N)c2ccccc2n1CC(=O)c1ccc(Br)cc1	1	15*	2	52*	8.1*	3	1	5	14*	0
COc1ccc(CN(C)C[C@H]2OCCCC[C@H](C)Oc3ccc(NC(=O)NC(C)C)cc3C(=O)N([C@H](C)CO)C[C@H]2C)cc1	·	·	·	-6	·	·	·	·	·	·
O=C(OCC(=O)c1c[nH]c2ccccc12)C1=COCCO1	1.0*	9	43*	64*	7.2*	3	1	9.9*	·	·
N/C(=N\OC(=O)c1cc(Br)ccc1Cl)c1ccccn1	3.8*	21*	9	·	16*	3.7*	1	15*	23*	1
Nc1nc(-c2cc(-c3ccccc3)no2)cs1	1	18*	46*	18	7.9*	2	1	5	21*	1
O=[N+]([O-])c1ccccc1/C=C/c1ccc2ccccc2n1	2.1*	16*	12	52*	18*	2	2	12*	20*	1
COc1ccccc1CNC(=O)C[C@@H]1C[C@@H]2c3cc(NS(C)(=O)=O)ccc3O[C@@H]2[C@@H](CO)O1	·	·	·	4	·	·	·	·	·	·
O=C(Nc1cccc(O)c1)c1cnn2cccnc12	1	7	-6	36	3	1	·	·	·	·
Cc1ccc(-c2nnc(NC3CCCC3)s2)cc1	0	15*	21	20	9.2*	2	1	3	19*	1
Cn1c(NCc2c[nH]c3ccccc23)nc2ccccc21	1.7*	16*	·	·	16*	2	1	15*	25*	1
O=C(Nc1ccc2c(c1)[C@H]1C[C@H](CC(=O)N3CCc4ccccc4C3)O[C@H](CO)[C@H]1O2)C1CCOCC1	·	·	·	-1	·	·	·	·	·	·
Cc1occc1C(=O)Nc1cccc2ccccc12	1.1*	17*	?	·	6.7*	3.8*	1	5.9*	21*	1
COc1ccc(-c2csc(NC(=S)NC(=O)c3ccco3)n2)cc1	-1	0	10	3	0	0	·	·	·	·
Cc1ccc(NC(=O)c2ccsc2)cc1NS(C)(=O)=O	·	·	·	-4	·	·	·	·	·	·
CCNC(=O)C[C@H]1CC[C@@H]2[C@H](COc3ccc(NC(=O)c4ccc5c(c4)OCO5)cc3C(=O)N2C)O1	·	·	·	2	·	·	·	·	·	·
CC[n+]1c(/C=C/c2ccc(OC)c(OC)c2)ccc2ccccc21	1.1*	17*	8	80*	9.3*	3	1	9.7*	18*	1
CO/N=C/C(NC(=O)c1ccc(C(F)(F)F)cc1)C(=O)OC (stereo unspecified)	-1	-2	0	·	-2	1	·	·	·	·
COc1cc2ccccc2cc1C(=O)Nc1ccc(C)cc1	1.0*	19*	12	46*	17*	1	1	12*	20*	1
SMILES	ssDAF-12 act	hgDAF-12 ag	Wnt act	esBAF inh	hcDAF-12 act	DAX1 StAR inh	LXRb hcDAF ctr	hcDAF12 conf	hgDAF12 conf	LXR ag 2
N/C(=N\OC(=O)Cc1ccccc1)c1cccnc1	-2	5	12	·	0	-1	·	·	·	·
O=[N+]([O-])c1ccccc1COc1ccc(Cl)c2cccnc12	0	15*	41*	-42	9.1*	3	2	7.8*	16*	1
COc1cc(SC)ccc1C(=O)Nc1ccc2c(c1)CCC2	4.0*	22*	-1	47*	17*	2	1	14*	22*	1
COc1ccc(S(=O)(=O)N(C)C[C@@H]2OCCCC[C@@H](C)Oc3ccc(NC(=O)CCC(F)(F)F)cc3C(=O)N([C@H](C)CO)C[C@@H]2C)cc1	·	·	·	5	·	·	·	·	·	·
CN1CCCN(C(=O)c2ccc(Br)s2)CC1	-1	-1	0	0	-1	1	·	·	·	·
Cc1ccnc(NC(=O)c2cc3cc(F)ccc3s2)c1	2.4*	22*	38*	17	9.9*	3	2	8.4*	19*	1
c1ccc(-n2cnnc2SCc2cn3ccccc3n2)cc1	-1	-1	·	-1	-2	0	·	·	·	·
COc1ccccc1CNC(=O)C[C@@H]1CC[C@@H]2[C@H](COC[C@H](O)CN2Cc2cccc(-c3ccncc3)c2)O1	·	·	·	-14	·	·	·	·	·	·
Oc1ccc(-c2cnc(-c3ccc(O)cc3)nc2)cc1	1.2*	17*	-1	8	6.9*	3	3	8.7*	17*	1
Nc1cccn2c(-c3ccc(Cl)cc3)cnc12	1	16*	-2	·	7.4*	3	1	10*	18*	1
O=C(C[C@H]1CC[C@H]2[C@@H](COC[C@@H](O)CN2CC2CC2)O1)NCc1ccc(Cl)cc1	·	·	·	-3	·	·	·	·	·	·
CC(C)CC#Cc1ccc2c(c1)O[C@@H](CN(C)CC1CCOCC1)[C@H](C)CN([C@H](C)CO)S2(=O)=O	·	·	·	-4	·	·	·	·	·	·
